Source: PubChem BioAssay
FH mod – Identification of activators of human fumarate hydratase by quantitative high-throughput screening. FH coupled MDH/diaphorase resazurin fluorescence, 15 min. Fumarate hydratase, mitochondrial (Homo sapiens), P07954. Potency, µM (top dose mostly 79.9 µM), usual class: inhibitors. AID 1347055, 2019. 54,000 compounds, 0.22% hits; further: the screen sought activators but most active calls are inhibition curves; nearly all actives have a fitted effect of over 45% in size
NTMT1 inh – Primary qHTS for Inhibitors of N-terminal methyltransferase 1 (NTMT1): MTaseGlo Assay | NTMT1 MTase-Glo SAH luminescence, purified enzyme | N-terminal Xaa-Pro-Lys N-methyltransferase 1 (Homo sapiens), Q9BV86 | Potency, µM (titrated, usually from 114 µM), actives largely listed as inhibitors | 59,000 compounds, 2.5% hits; further: nearly all actives have a fitted effect of over 65% in size
Target sequence (Q9BV86 whole entry, looked up): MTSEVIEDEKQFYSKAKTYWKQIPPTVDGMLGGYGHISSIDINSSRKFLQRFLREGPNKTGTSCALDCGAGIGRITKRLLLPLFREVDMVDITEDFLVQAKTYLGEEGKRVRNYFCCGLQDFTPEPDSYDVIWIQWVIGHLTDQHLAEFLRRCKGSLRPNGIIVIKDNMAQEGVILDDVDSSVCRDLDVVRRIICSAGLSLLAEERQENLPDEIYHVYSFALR
DYRK1A inh-1 – Assay for Inhibitors of Dual-Specificity Tyrosine-(Y)-Phosphorylation Regulated Kinase 1A (Kinase-Glo assay) | shares compounds with NTMT1 inh | recombinant DYRK1A, Kinase-Glo ATP depletion luminescence | Potency, µM (doses to about 76.9 µM), most hits filed as inhibitors | 100 compounds, 80% hits | AID 2705, 2010
CLK4 inh-1 – Confirmation Assay for Inhibitors of CDC-like Kinase 4 (Kinase-Glo Assay): SAR round 2. shares compounds with NTMT1 inh. recombinant Clk4, Kinase-Glo ATP luminescence, 4.5 h. Potency, µM (highest dose often 76.9 µM), most hits filed as inhibitors. 90 compounds, 90% hits
CLK4 inh-2 – Kinase Inhibition Study on Inhibitors of CDC-like Kinase 4 (Reaction Biology data): SAR round 2 | Reaction Biology kinase assay, 10 uM ATP | shares compounds with NTMT1 inh | 65 compounds, 100% hits | Potency, µM, most hits filed as inhibitors | AID 504421, 2011; calls by dose curve
DYRK1A inh-2 – Kinase Inhibition Study on Inhibitors of Dyrk1a (Reaction Biology data); AID 504424, 2011; Potency, µM, usual class: inhibitors; 65 compounds, 90% hits; Reaction Biology kinase assay, 10 uM ATP; shares compounds with NTMT1 inh;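 active means compounds that showed inhibition of Dyrk1a and received a fitted potency; inactive means compounds that showed no inhibition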
CLK2 RBC – Kinase Inhibition Study on Inhibitors of CDC-like Kinase 2 (Reaction Biology data) | shares compounds with NTMT1 inh | Reaction Biology kinase assay, 10 uM ATP | Potency, µM, most hits filed as inhibitors | 65 compounds, 90% hits;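 active means compound that inhibits Clk2 kinase in the dose series, with an IC50 potency reported; inactive means no inhibition seen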
CLK3 inh – Kinase Inhibition Study on Inhibitors of CDC-like Kinase 3 (Reaction Biology data); 65 compounds, 40% hits; recombinant CLK3 kinase assay, 10 uM ATP; shares compounds with NTMT1 inh; Potency, µM, hits mostly inhibitors;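 active means compounds that inhibited Clk3 enough in the ten-dose series to give a half-maximal potency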
DYRK1B inh – Kinase Inhibition Study on Inhibitors of Dyrk1b (Reaction Biology data); shares compounds with NTMT1 inh; Recombinant Dyrk1b kinase assay, 10 uM ATP; Potency, µM, hits mostly inhibitors; 65 compounds, 80% hits;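 active means compounds whose dose response shows an inhibitor phenotype against the kinase Dyrk1b; inactive means compounds showing no inhibitor phenotype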
CLK1 RBC – Kinase Inhibition Study on Inhibitors of CDC-like Kinase 1 (Reaction Biology data); shares compounds with NTMT1 inh; recombinant Clk1 kinase assay, 10 uM ATP; Potency, µM, most hits filed as inhibitors; 65 compounds, 90% hits;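 active means compounds that block the splicing kinase Clk1 enough to give a fitted half-inhibition concentration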
HSD17B4 counter – Extended Characterization of HPGD Inhibitors: Counterscreen Against HSD17b4; shares compounds with NTMT1 inh; purified HSD17B4, estradiol/NAD+, NADH fluorescence; Potency, µM (top dose mostly 57.1 µM), actives largely listed as inhibitors; 230 compounds, 10% hits; AID 743187, 2013
ALDH1A1 inh – Extended Characterization of HPGD Inhibitors: Counterscreen Against ALDH1A1; shares compounds with NTMT1 inh; recombinant ALDH1A1, NADH fluorescence, propionaldehyde/NAD+; Potency, µM (series often up to 57.1 µM), actives largely listed as inhibitors; 230 compounds, 93% hits; AID 743195, 2013
NNMT counter – Counterscreen qHTS for Inhibitors of N-terminal methyltransferase 1 (NTMT1): NNMT MTaseGlo assay | 120 compounds, 10% hits | shares compounds with NTMT1 inh | AID 1645878, 2021 | Potency, µM (top dose mostly 57.1 µM), actives largely listed as inhibitors | NNMT MTase-Glo luminescence, SAH detection
Target sequence (P40261 whole entry, looked up): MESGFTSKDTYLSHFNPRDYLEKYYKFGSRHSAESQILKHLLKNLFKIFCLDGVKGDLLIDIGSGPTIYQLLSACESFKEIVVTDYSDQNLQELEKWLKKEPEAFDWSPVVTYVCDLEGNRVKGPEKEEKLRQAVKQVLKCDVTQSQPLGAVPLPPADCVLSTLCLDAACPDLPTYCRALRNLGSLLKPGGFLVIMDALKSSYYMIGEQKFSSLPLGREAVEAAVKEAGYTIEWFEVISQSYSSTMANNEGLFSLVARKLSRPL
Numbers stand for hits. Shown is part of a subset that was picked to be rich in hits. Unless noted, the call rests on the fitted dose curve; in most records, active means well fitted curve in the direction sought with a large enough effect; inconclusive means small, poorly fitted or top-dose-only effect, or another doubt; inactive means no such curve, though single readings can be large; an effect the other way counts as inactive or inconclusive.

COc1cccc(-c2ccc3ncnc(NCc4cccs4)c3c2)c1 was read as NTMT1 inh inactive and DYRK1A inh-1 7.3µM.
Screening c1csc(CNc2ncnc3ccc(-c4ccc5c(c4)OCCO5)cc23)c1 returned NTMT1 inh inconclusive and DYRK1A inh-1 0.37µM.
`COc1ccc(-n2cnc3cc(C(=O)N4CCCCC4)ccc32)cc1` gave NTMT1 inh inconclusive, HSD17B4 counter inactive and ALDH1A1 inh 1.4µM.
For Cc1ccc(CNc2nc(-c3ccccc3C(F)(F)F)nc3ccccc23)s1 the results were NTMT1 inh inactive.
`c1coc(CNc2ncnc3ccc(-c4ccc5c(c4)OCO5)cc23)c1` gave CLK4 inh-1 0.037µM, CLK4 inh-2 0.079, DYRK1A inh-2 0.084µM, CLK2 RBC 0.3µM, CLK3 inh 2.6µM, DYRK1B inh 0.53µM and CLK1 RBC 0.19µM.
For COc1cn(-c2ccc(-n3cccn3)cc2F)nc(-c2ccnn2-c2ccccc2)c1=O the results were FH mod inactive and NTMT1 inh inactive.
Screening CCc1nc(C(N)=O)c(Nc2ccc(N3CCC(N4CCN(C)CC4)CC3)c(OC)c2)nc1NC1CCOCC1 returned FH mod inactive, NTMT1 inh 20µM and NNMT counter inactive.
For c1cncc(-c2ccc3ncnc(NCc4ccc5c(c4)OCO5)c3c2)c1 the results were NTMT1 inh inactive.
Screening C=C(C(=O)O)C1CCC2(C)CCC(O)C(=C)C2C1 (stereo unspecified) returned FH mod inactive and NTMT1 inh inactive.
`c1csc(CCNc2ncnc3ccc(-c4ccc5c(c4)OCO5)cc23)c1` gave NTMT1 inh inconclusive and DYRK1A inh-1 0.065µM.
`Cn1nnc(-c2ccc(-c3ccc(N4C[C@H](COP(=O)(O)O)OC4=O)cc3F)cn2)n1` gave FH mod inactive and NTMT1 inh inactive.
For Fc1c(-c2ccc3ncnc(NCc4cccs4)c3c2)ccc2c1OCO2 the results were NTMT1 inh inconclusive, DYRK1A inh-1 0.18µM, CLK4 inh-2 0.13, DYRK1A inh-2 0.16µM, CLK2 RBC 4.4µM, CLK3 inh 9.3µM, DYRK1B inh 2.3µM and CLK1 RBC 0.31µM.
Screening O=[N+]([O-])c1ccc(Oc2ccc3c(c2)CCC(c2ccccc2)O3)nc1 (stereo unspecified) returned FH mod inactive and NTMT1 inh inactive.
CN(Cc1nccs1)c1ncnc2ccc(-c3ccc4c(c3)OCO4)cc12 was read as FH mod inactive, NTMT1 inh 7.1µM, DYRK1A inh-1 0.065µM, CLK4 inh-2 0.02, DYRK1A inh-2 0.051µM, CLK2 RBC 0.59µM, CLK3 inh 4.7µM, DYRK1B inh 0.18µM and CLK1 RBC 0.028µM.
For CC(C)(C)OC(=O)N1CCN(c2ccc(NCc3cccc(-c4ccc(C#N)cc4)n3)cc2)CC1 the results were NTMT1 inh inactive.
c1csc(CNc2ncnc3ccc(-c4ccc5c(c4)OCO5)cc23)n1 was read as NTMT1 inh inactive, CLK4 inh-1 0.046µM, CLK4 inh-2 0.05, DYRK1A inh-2 0.07µM, CLK2 RBC 0.41µM, CLK3 inh 3.5µM, DYRK1B inh 0.45µM and CLK1 RBC 0.18µM.
Cn1ccc2cc(-c3ccc4ncnc(NCc5cccs5)c4c3)ccc21 was read as NTMT1 inh inactive and DYRK1A inh-1 inconclusive.
